Measured values published in PubChem BioAssay AID1832 (Broad Institute, 2009).
The whole screen tested about 300,000 compounds, of which about 1,100 (0.37%) were called active.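 How the source made its calls: active means inhibition past about -25% in most replicates, and total fluorescence under double the plate's negative control median (limit read from the data); inconclusive means replicates evenly split on the limit, or fluorescence at least double controls; inactive means too little inhibition in most replicates.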 Many of the other results were omitted from the sample, so actives are more common in it than they were.

molecular target: Zinc finger protein mex-5 (Caenorhabditis elegans) (UniProt Q9XUB2); experiment: MEX-5 zinc finger RNA-binding disruptors – biochemical, C. elegans, fluorescence polarization, MLPCN library, primary screen (AID 1832); details: MEX-5/FITC-TCR2 RNA binding, at 10 µM, stronger effect = lower value;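 further: 0% = DMSO and -100% = 5 µM competing unlabeled TCR2 RNA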
Sequence (Q9XUB2 whole entry, looked up): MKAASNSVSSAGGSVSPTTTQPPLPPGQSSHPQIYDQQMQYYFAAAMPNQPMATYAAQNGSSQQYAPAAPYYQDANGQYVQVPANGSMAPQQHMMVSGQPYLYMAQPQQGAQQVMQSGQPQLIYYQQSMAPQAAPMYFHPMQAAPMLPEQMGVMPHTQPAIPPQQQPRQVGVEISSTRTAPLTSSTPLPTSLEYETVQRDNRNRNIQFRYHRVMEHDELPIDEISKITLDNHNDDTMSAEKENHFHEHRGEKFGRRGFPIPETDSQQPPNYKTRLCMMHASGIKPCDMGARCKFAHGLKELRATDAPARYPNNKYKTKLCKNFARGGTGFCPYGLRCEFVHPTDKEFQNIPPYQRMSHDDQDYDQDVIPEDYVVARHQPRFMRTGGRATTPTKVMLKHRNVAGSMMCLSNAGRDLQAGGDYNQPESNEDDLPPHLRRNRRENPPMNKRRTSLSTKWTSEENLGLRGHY

Row | Compound | activity score (negative = inhibition of binding)
1 | CCN(Cc1ccccc1)S(=O)(=O)c1cc2c3c(c1)CCN3C(=O)CC2 | 1.24% (inactive)
2 | CNC(=O)CN1C(=O)NC(c2ccccc2)(c2ccccc2)C1=O | 2.16% (inactive)
3 | Cc1cccc(N=Nc2c(O)[nH]c3ccc(F)cc23)c1 | -37.8% (active)
4 | NS(=O)(=O)c1ccc(-c2ccc(/C=C3\SC(=O)NC3=O)o2)cc1 | -76.4% (active)
5 | Nc1ccc2nc3c(=O)[nH]c(=S)[nH]c3nc2c1 | -47.2% (active)
6 | CCCc1nnc(NC(=O)CCC(=O)N2CCN(S(=O)(=O)c3ccc(OC)cc3)CC2)s1 | 2.03% (inactive)
7 | N#C[C@]1(S(=O)(=O)c2ccccc2)C[C@@H]2ON=C(c3cccc(Br)c3)[C@@H]2C1 | 1.51% (inactive)
8 | COCCCNCC(=O)Nc1sc(C)c(C)c1C(=O)OC | 0.906% (inactive)
9 | CCOCCCNC(=O)C(NC(=O)CNC(=O)c1ccccc1)c1ccc(OC)cc1 (stereo not given) | -1.36% (inactive)
10 | NC(=O)c1nsc(C(=O)N(CCCN2CCOCC2)C(C(=O)NC2CCCCC2)c2ccc(Cl)cc2)c1N (stereo not given) | -0.973% (inactive)
11 | Cc1ccc(O)c(CCc2ccccc2)n1 | -3.03% (inactive)
12 | O=C(C1=C(O)C(=O)N(c2ncccn2)C1c1cccs1)c1ccco1 (stereo not given) | -42.2% (active)
13 | O=c1[nH]c(CN2CCOCC2)nc2scc(-c3ccccc3)c12 | 1.42% (inactive)
14 | Cc1ccc(Cl)cc1-c1ccc(/C=N/n2cnnc2)o1 | 0.0863% (inactive)
15 | O=C(COC(=O)CCc1c[nH]c(=O)[nH]1)Nc1ccccc1Cl | -36.5% (active)
16 | CNC(=O)/C(C#N)=C/c1c(F)cccc1Cl | 0.288% (inactive)
17 | O=C1N/C(=C/c2cccn2-c2ccccc2)C(=O)N1c1cccc(Cl)c1 | 3.72% (inactive)
18 | COC(=O)[C@H](Cc1ccccc1)NC(=O)Nc1ccc(OC)cc1 | -2.47% (inactive)
19 | CN(C)C(CNC(=O)c1cccc(S(=O)(=O)Nc2ccc(Br)cc2)c1)c1ccco1 (stereo not given) | -4.39% (inactive)
20 | CC(C)(C)OC(=O)N1CCC(C(=O)NNC(=O)c2ccc(Cl)cc2Cl)CC1 | 0.105% (inactive)
21 | CC(=O)n1c(C=Nc2ccccc2)c(O)c2ccccc21 | -52.6% (active)
22 | CCOC(=O)N1CCC(NC(=O)C(NS(=O)(=O)c2ccc3c(c2)CCN3C(=O)CC)C(C)C)CC1 (stereo not given) | -1.98% (inactive)
23 | O=C1c2ccccc2C(Nc2ccc3c(c2)OCCO3)N1Cc1ccco1 (stereo not given) | -1.03% (inactive)
24 | Cc1cccn2c(=O)c3cc(C(=O)NCC4CCCO4)c(=N)n(Cc4ccc(F)cc4)c3nc12 (stereo not given) | -0.627% (inactive)
25 | CCCCn1c(N)c(N(Cc2ccccc2OC)C(=O)COc2cc(C)ccc2Cl)c(=O)[nH]c1=O | -0.677% (inactive)
